Data as given in PubChem BioAssay (NCI).
Compounds without any hit were thinned out: in the full panel of roughly 79,000, 15% have a hit. Calls of active or inactive are those of the source. No stated cut-off is given here; in the data, active means growth inhibition above about 70%; inactive means the rest.

What was measured:
[1] = NCI Yeast Anticancer Drug Screen. Data for the rad50 strain (AID 155);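 further: 0% = growth of vehicle-only cultures of the same strain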; details: S. cerevisiae rad50 strain growth inhibition, stronger effect = higher value
Outline: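 Readout: growth inhibition relative to vehicle-treated cultures. Compound exposure was carried out in a genetically defined yeast strain deficient in DNA damage repair.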

[2] = NCI Yeast Anticancer Drug Screen. Data for the mec2-1 strain (AID 157); details: S. cerevisiae mec2-1 strain, stronger effect = higher value
Outline: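 mec2-1 yeast strain, carrying an alteration in DNA damage repair or cell cycle control, was exposed to compounds; growth inhibition was measured relative to vehicle-treated controls.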

[3] = NCI Yeast Anticancer Drug Screen. Data for the sgs1 mgt1 strain (AID 161);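 further: 0% = growth of cultures given vehicle only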; details: S. cerevisiae sgs1 mgt1 strain, stronger effect = higher value
Outline: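 Compounds are added to genetically altered yeast, and growth is compared with cultures given vehicle alone to give percent inhibition.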

[4] = NCI Yeast Anticancer Drug Screen. Data for the cln2 rad14 strain (AID 165);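 further: 0% = growth equal to vehicle treated cultures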; details: S. cerevisiae cln2 rad14 strain, stronger effect = higher value
Outline: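 Yeast carrying cln2 and rad14 alterations (cell cycle control and DNA damage repair) were exposed to compounds. Growth inhibition was measured against vehicle-treated controls.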

[5] = NCI Yeast Anticancer Drug Screen. Data for the bub3 strain (AID 167); details: S. cerevisiae bub3 mutant strain, stronger effect = higher value
Outline: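 Readout: yeast growth inhibition, expressed relative to vehicle-only wells. The test organism is a mutant strain from a panel with lesions in DNA repair or checkpoint genes.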

[6] = NCI Yeast Anticancer Drug Screen. Data for the mlh1 rad18 strain (AID 175); details: S. cerevisiae mlh1 rad18 strain growth inhibition, stronger effect = higher value
Outline: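 Growth inhibition of the yeast strain was measured after compound exposure and expressed relative to vehicle-treated controls. The strain carries defined defects in DNA damage repair.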

[7] = at 5.0 µM (retest, dose inferred, filed as 0.5)
[8] = at 50.0 µM (retest, dose inferred, filed as 5.0)

Measured: growth inhibition

CN(C(=S)c1ccccc1)c1ccccc1
active: [1]; at 50.0 µM 97.4% | [2]; at 50.0 µM 82% | [5]; at 50.0 µM 96.6% | [6]; at 50.0 µM 91.7%
inactive: [1]; [7] -166% | [1]; [8] -132% | [2]; [7] -45% | [2]; [8] -56% | [3]; [7] -63% | [3]; [8] -61% | [3]; at 50.0 µM 69.2% | [4]; [7] -61% | [4]; [8] -65% | [4]; at 50.0 µM 58.7% | [5]; [7] -81% | [5]; [8] -80% | [6]; [7] -150% | [6]; [8] -131%

COCCCNC(=S)N/N=C/c1cc(Cl)cc(Cl)c1O
active: [1]; [8] 75% | [1]; at 50.0 µM 92.5% | [2]; [8] 81% | [2]; at 50.0 µM 89.3% | [3]; [8] 94% | [3]; at 50.0 µM 93.6% | [4]; [8] 77% | [5]; [8] 83% | [5]; at 50.0 µM 80.7% | [6]; [8] 93% | [6]; at 50.0 µM 85.2%
inactive: [1]; [7] 21% | [2]; [7] 15% | [3]; [7] 27% | [4]; [7] 10% | [4]; at 50.0 µM 48.7% | [5]; [7] 4% | [6]; [7] 13%

C[C@@]12C(=O)OC(=O)[C@]1(C)[C@H]1CC[C@@H]2O1
active: [1]; [7] 96% | [1]; [8] 98% | [1]; at 50.0 µM 93.2% | [2]; [7] 94% | [2]; [8] 99% | [2]; at 50.0 µM 94.2% | [3]; [7] 97% | [3]; [8] 97% | [3]; at 50.0 µM 93.3% | [4]; [7] 78% | [4]; [8] 98% | [4]; at 50.0 µM 91.8% | [5]; [7] 70% | [5]; [8] 99% | [5]; at 50.0 µM 92.8% | [6]; [7] 96% | [6]; [8] 98% | [6]; at 50.0 µM 92.5%

CNC(Cc1ccccc1)c1ccc(OC)c2ccccc12 (configuration not stated)
inactive: [1]; [7] 3% | [1]; [8] 9% | [1]; at 50.0 µM 18.2% | [2]; [7] 6% | [2]; [8] -16% | [2]; at 50.0 µM 10.2% | [3]; [7] -3% | [3]; [8] -10% | [3]; at 50.0 µM 14.8% | [4]; [7] -1% | [4]; [8] 11% | [4]; at 50.0 µM 7.7% | [5]; [7] 27% | [5]; [8] 25% | [5]; at 50.0 µM 51.7% | [6]; [7] -2% | [6]; [8] 40% | [6]; at 50.0 µM 21.6%

CCCCCc1ccc2cc(C(=O)O)[nH]c2c1
inactive: [1]; [7] 4% | [1]; [8] 59% | [2]; [7] 3% | [3]; [7] -4% | [3]; [8] 59% | [4]; [7] -1% | [4]; [8] 59% | [5]; [7] 1% | [5]; [8] 47% | [6]; [7] 3% | [6]; [8] 51%
active: [1]; at 50.0 µM 96.7% | [2]; [8] 72% | [2]; at 50.0 µM 95.6% | [3]; at 50.0 µM 95% | [4]; at 50.0 µM 97.8% | [5]; at 50.0 µM 97.2% | [6]; at 50.0 µM 98.2%

Nc1ccc2c(SCCSc3c4ccccc4nc4cc(N)ccc34)c3ccccc3nc2c1
inactive: [1]; [7] 25% | [1]; at 50.0 µM 56% | [2]; [7] 20% | [2]; [8] 62% | [2]; at 50.0 µM 33% | [3]; [7] 28% | [3]; at 50.0 µM 52.6% | [4]; [7] 6% | [4]; [8] 28% | [4]; at 50.0 µM -8.65% | [5]; [7] 1% | [5]; [8] -14% | [5]; at 50.0 µM -6.05% | [6]; [7] 23% | [6]; [8] 46% | [6]; at 50.0 µM 29.9%
active: [1]; [8] 81% | [3]; [8] 76%

CCOC(=O)c1c(Cl)c(CC)c(N=[N+]=[N-])n2c1nc1ccccc12
active: [1]; [8] 73% | [2]; [8] 79% | [3]; [8] 73% | [5]; [8] 74% | [6]; [8] 80%
inactive: [1]; [7] 8% | [1]; at 50.0 µM 58.9% | [2]; [7] 8% | [2]; at 50.0 µM 56.9% | [3]; [7] 10% | [3]; at 50.0 µM 60.1% | [4]; [7] 0% | [4]; [8] 63% | [4]; at 50.0 µM 69.6% | [5]; [7] 1% | [5]; at 50.0 µM 55% | [6]; [7] 9% | [6]; at 50.0 µM 64.6%

O=C(NNc1ccc(F)cc1)C12CC3CC(CC(C3)C1)C2
inactive: [1]; [7] 9% | [2]; [7] 3% | [2]; [8] 68% | [2]; at 50.0 µM 17.8% | [3]; [7] 4% | [3]; at 50.0 µM 53.2% | [4]; [7] 4% | [4]; [8] 57% | [4]; at 50.0 µM 27.1% | [5]; [7] -3% | [6]; [7] 2% | [6]; at 50.0 µM 27.1%
active: [1]; [8] 90% | [1]; at 50.0 µM 98.4% | [3]; [8] 98% | [5]; [8] 97% | [5]; at 50.0 µM 98.3% | [6]; [8] 98%

COc1ccc([N+](=O)[O-])cc1[I+]c1cc([N+](=O)[O-])ccc1OC
inactive: [1]; [7] 19% | [2]; [7] 58% | [3]; [7] 49% | [4]; [7] 16% | [5]; [7] 9% | [6]; [7] 57%
active: [1]; [8] 95% | [1]; at 50.0 µM 93.2% | [2]; [8] 89% | [2]; at 50.0 µM 76.3% | [3]; [8] 95% | [3]; at 50.0 µM 92.2% | [4]; [8] 86% | [4]; at 50.0 µM 94.2% | [5]; [8] 85% | [5]; at 50.0 µM 90.8% | [6]; [8] 98% | [6]; at 50.0 µM 95.7%
